Consider 19 compounds from PubChem BioAssay.

A word on the inhibition: it is the change of the read-out against control, counted positive when it falls.

Several values for one entry are separate records, joined by “and”; a condition that tells them apart may be missing. Equal values may be shown once. For some assays here: Potency and affinity values are given separately. A structure can be active in one record and inactive in another. Activity calls are given as the source filed them. Unless noted, how the calls were made is not given here.

A short description of test [1]: antimalarial activity against Dd2 strain (AID 2302;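 active means growth inhibition above 50% at the single 2 µM test dose, taken to imply half-maximal potency below 2 µM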;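 further: 0% = DMSO untreated growth and 100% = chloroquine plus artemisinin killed control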). As to conditions: P. falciparum Dd2 in RBCs, LDH growth readout, 72 h; at 2 µM; stronger effect = higher value.
A short description of test [2]: human hepatoma cell viability loss – ATP luminescence, cytotoxicity control for P. falciparum antimalarial project, primary screen (AID 2303;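 active means inhibition above 50%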;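 further: 0% = DMSO wells and 100% = digitonin-killed cells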). Conditions: HepG2 viability, 24-48 h, at 10 µM, stronger effect = higher value.
The target in test [3] is L-lactate dehydrogenase (Plasmodium falciparum (isolate CDC / Honduras)) (UniProt Q27743). The test is described as follows: PfLDH activity inhibition – cell lysate, 3D7 strain, counter-screen for P. falciparum growth inhibition project (AID 2304).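 Further: 0% = vehicle and 100% = reference inhibitor.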 As to conditions: P. falciparum 3D7 crude extract, LDH APAD/NBT absorbance; at 2 µM; stronger effect = higher value. (Counterscreens check selectivity or assay interference.)
L-lactate dehydrogenase (Plasmodium falciparum (isolate CDC / Honduras)), sequence (Q27743 whole entry, looked up): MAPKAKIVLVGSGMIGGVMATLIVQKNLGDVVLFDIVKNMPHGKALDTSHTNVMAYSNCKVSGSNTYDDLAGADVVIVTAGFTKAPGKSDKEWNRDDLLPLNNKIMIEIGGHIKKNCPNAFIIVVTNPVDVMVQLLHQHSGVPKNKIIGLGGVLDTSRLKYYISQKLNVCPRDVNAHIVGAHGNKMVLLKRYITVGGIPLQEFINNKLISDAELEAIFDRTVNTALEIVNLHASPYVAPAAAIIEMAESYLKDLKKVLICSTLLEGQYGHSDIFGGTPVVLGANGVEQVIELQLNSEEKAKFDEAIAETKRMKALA

A short description of test [4]: inhibition of 3D7 malaria parasite growth – strain 3D7 (AID 2306).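 Further: 0% = DMSO wells and 100% = chloroquine plus artemisinin control wells.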 Conditions: P. falciparum 3D7 erythrocytic growth, LDH absorbance, 72 h; at 2 µM; stronger effect = higher value.
For test [5], the target named is Calcium-dependent protein kinase 1 (Plasmodium falciparum (isolate 3D7)) (UniProt P62344). Description: PfCDPK1 kinase inhibitors, biochemical, TCAMS library (AID 1159585; cut-off not given, nearly all actives have IC50 up to about 0.98 µM;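 further: inhibitors leave more ATP so luminescence rises with inhibition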). As to conditions: recombinant PfCDPK1, Kinase-Glo ATP depletion luminescence. Background: In Kinase-Glo more light means more ATP remaining.
Calcium-dependent protein kinase 1 (Plasmodium falciparum (isolate 3D7)), sequence (P62344 whole entry, looked up): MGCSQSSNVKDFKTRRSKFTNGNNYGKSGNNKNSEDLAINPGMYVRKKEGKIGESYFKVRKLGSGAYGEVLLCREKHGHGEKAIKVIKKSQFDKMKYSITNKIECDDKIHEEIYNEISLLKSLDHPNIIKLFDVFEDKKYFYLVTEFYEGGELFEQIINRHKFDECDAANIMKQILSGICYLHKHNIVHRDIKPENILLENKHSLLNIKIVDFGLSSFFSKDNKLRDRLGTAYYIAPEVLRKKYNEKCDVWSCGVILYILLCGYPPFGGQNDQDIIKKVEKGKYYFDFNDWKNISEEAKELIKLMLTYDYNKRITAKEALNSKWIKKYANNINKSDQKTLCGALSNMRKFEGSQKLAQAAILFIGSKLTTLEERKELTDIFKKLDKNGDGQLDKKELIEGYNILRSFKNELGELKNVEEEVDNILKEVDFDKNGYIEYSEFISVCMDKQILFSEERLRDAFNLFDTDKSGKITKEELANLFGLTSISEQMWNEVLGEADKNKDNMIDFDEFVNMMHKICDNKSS
For test [6], the target named is Plasmodium falciparum protein kinase 6 (PK6, PF3D7_1337100) (UniProt Q8IDW1). The test is described as follows: PfPK6 kinase inhibitors, biochemical, TCAMS library (AID 1159586). Conditions: recombinant PfPK6, Kinase-Glo ATP depletion luminescence.
Plasmodium falciparum protein kinase 6 (PK6, PF3D7_1337100), sequence (Q8IDW1 1-305): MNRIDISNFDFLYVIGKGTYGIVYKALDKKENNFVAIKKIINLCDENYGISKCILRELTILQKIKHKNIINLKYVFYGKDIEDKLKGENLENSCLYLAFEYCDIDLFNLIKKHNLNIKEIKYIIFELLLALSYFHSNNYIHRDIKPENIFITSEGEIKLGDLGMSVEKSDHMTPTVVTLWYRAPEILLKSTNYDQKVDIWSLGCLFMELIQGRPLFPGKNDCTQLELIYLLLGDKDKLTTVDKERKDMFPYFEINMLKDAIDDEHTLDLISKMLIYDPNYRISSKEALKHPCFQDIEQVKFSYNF
Test [7] concerns the target Protein kinase 7 (PK7), Plasmodium falciparum 3D7 (PF3D7_0213400) (UniProt Q7YTF7). Description: inhibition of Plasmodium PK7 catalytic activity – biochemical, TCAMS antimalarial set, Kinase-Glo luminescence (AID 1159587). Conditions: recombinant PfPK7, Kinase-Glo ATP depletion luminescence.
Test [8] concerns the target Calcium-dependent protein kinase 4 (Plasmodium falciparum (isolate 3D7)) (UniProt Q8IBS5). Description: PfCDPK4 kinase inhibitors, biochemical, TCAMS library (AID 1159588; cut-off not given, nearly all actives have IC50 up to about 0.91 µM). Conditions: recombinant PfCDPK4, Kinase-Glo ATP depletion luminescence.

Protein kinase 7 (PK7), Plasmodium falciparum 3D7 (PF3D7_0213400), sequence (Q7YTF7 1-343): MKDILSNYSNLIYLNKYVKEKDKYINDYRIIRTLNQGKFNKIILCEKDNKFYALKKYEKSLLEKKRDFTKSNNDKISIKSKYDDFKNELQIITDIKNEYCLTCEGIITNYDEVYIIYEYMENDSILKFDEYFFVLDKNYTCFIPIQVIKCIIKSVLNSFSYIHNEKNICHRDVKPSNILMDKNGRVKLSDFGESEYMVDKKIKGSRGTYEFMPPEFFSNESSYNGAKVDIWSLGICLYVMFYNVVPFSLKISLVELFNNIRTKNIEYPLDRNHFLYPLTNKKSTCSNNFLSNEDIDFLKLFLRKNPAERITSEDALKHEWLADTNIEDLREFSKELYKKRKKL
Calcium-dependent protein kinase 4 (Plasmodium falciparum (isolate 3D7)), sequence (Q8IBS5 whole entry, looked up): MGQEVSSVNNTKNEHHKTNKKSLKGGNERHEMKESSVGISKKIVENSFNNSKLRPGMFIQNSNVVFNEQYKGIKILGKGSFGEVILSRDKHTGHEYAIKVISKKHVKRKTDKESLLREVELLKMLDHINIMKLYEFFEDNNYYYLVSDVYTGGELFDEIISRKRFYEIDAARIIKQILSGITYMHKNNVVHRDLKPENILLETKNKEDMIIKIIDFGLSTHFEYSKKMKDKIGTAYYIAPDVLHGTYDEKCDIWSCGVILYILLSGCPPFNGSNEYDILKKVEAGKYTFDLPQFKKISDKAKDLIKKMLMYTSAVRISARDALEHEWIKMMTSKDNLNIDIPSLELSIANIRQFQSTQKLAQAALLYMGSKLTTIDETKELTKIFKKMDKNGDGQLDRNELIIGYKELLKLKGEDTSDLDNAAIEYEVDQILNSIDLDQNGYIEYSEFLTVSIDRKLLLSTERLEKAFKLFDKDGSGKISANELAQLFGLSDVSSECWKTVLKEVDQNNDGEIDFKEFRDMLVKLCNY

Consider `O=C(CCc1ccc(Cl)cc1Cl)NC1CCC(CN2CCC(c3c[nH]c4ccccc34)CC2)CC1` (configuration not stated), for which the growth inhibition was 4% (inactive) and 45% (inactive) in test [1]; 97% (active) and 100% (active) in test [4]. The inhibition in test [2] was 33% (inactive) and 44% (inactive); in test [3] it was -4% (inactive) and 2% (inactive). The result in test [5], in test [6], in test [7] and in test [8] was inactive.

With `O=C1Nc2cccc3c2C1(CCCCN1CC=C(c2c[nH]c4ncccc24)CC1)CCC3` (configuration not stated), the growth inhibition in test [1] was 80% (active); in test [4], 92% (active). The results for the inhibition in test [2] and in test [3] were 11% (inactive) and -5% (inactive), respectively. Moreover, the outcome in test [5], in test [6], in test [7] and in test [8] was inactive.

With `CCCc1cc([C@@H](O)[C@@H]2C[C@@H]3CCN2C[C@@H]3CC)c2ccccc2n1`, the growth inhibition in test [1] was 57% (active); in test [4] it was 100% (active). Moreover, the inhibition is 9% (inactive) in test [2] and 2% (inactive) in test [3]. Further, the result in test [5], in test [6], in test [7] and in test [8] was inactive.

For `COc1ccc(CN2CCN(CCOC(c3ccccc3)c3ccccc3)CC2)c(O)c1`, the growth inhibition in test [1] was 84% (active); in test [4], 96% (active). In addition, the inhibition in test [2] is 19% (inactive); in test [3] it was 0% (inactive). In addition, the result in test [5], in test [6], in test [7] and in test [8] was inactive.

Regarding `Cn1cc(CN2CCC(CCOC(c3ccccc3)c3ccccc3)CC2)cn1`, the growth inhibition is 100% (active) in test [1] and 99% (active) in test [4]. Further, the inhibition in test [2] was 27% (inactive); in test [3], -5% (inactive). For the same compound, the outcome in test [5], in test [6], in test [7] and in test [8] was inactive.

As to `CN(C)c1cccc(CN2CC=C(c3c[nH]c4ccc(Cl)cc34)CC2)c1`, the growth inhibition in test [1] was 87% (active); in test [4], 93% (active). For the same compound, the inhibition is 40% (inactive) in test [2] and 3% (inactive) in test [3]. The result in test [5], in test [6], in test [7] and in test [8] was inactive.

For the compound `COc1cccc(/C=C/C(=O)NC2CCC(CN3CCC(c4c[nH]c5ccccc45)CC3)CC2)c1` (configuration not stated), the growth inhibition in test [1] is 26% (inactive) and 38% (inactive); in test [4], 94% (active) and 100% (active). In addition, the inhibition in test [2] is 19% (inactive) and 30% (inactive); in test [3] it was -1% (inactive) and 6% (inactive). In addition, the outcome in test [5], in test [6], in test [7] and in test [8] was inactive.

Take `CCOC(=O)CCCN1C(=O)CN=C(c2ccccc2)c2cc(Cl)ccc21`: the figures for the growth inhibition in test [1] and in test [4] were 47% (inactive) and 97% (active), respectively. The inhibition is 54% (active) in test [2] and -8% (inactive) in test [3]. Also, the outcome in test [5], in test [6], in test [7] and in test [8] was inactive.

Consider `COc1ccc(C=CC(=O)N2CCC(CN3CCC(c4c[nH]c5ccccc45)CC3)CC2)cc1OC`, for which the growth inhibition in test [1] is 4% (inactive); in test [4], 94% (active). Also, the inhibition in test [2] was 20% (inactive); in test [3] it was 0% (inactive). The outcome in test [5], in test [6], in test [7] and in test [8] was inactive.

Regarding `Oc1cc2c(cc1CN1CCN(Cc3ccccc3)CC1)CCC2`, the results for the growth inhibition in test [1] and in test [4] were 92% (active) and 98% (active), respectively. The results for the inhibition in test [2] and in test [3] were 1% (inactive) and 0% (inactive), respectively. Besides, the outcome in test [5], in test [6], in test [7] and in test [8] was inactive.

With `C=CCOc1ccccc1CNCC(O)c1cccc(C(F)(F)F)c1` (configuration not stated), the growth inhibition in test [1] is 98% (active); in test [4] it was 99% (active). Besides, the inhibition is 10% (inactive) in test [2] and -1% (inactive) in test [3]. The outcome in test [5], in test [6], in test [7] and in test [8] was inactive.

As for `CN1CC=C(c2c[nH]c3ccc(OCc4ccccc4)cc23)CC1`, the growth inhibition in test [1] is 97% (active); in test [4], 95% (active). Moreover, the inhibition in test [2] and in test [3] was -2% (inactive) in each case. In addition, the result in test [5], in test [6], in test [7] and in test [8] was inactive.

Regarding `CN1CC=C(C=Cc2c[nH]c3ccccc23)CC1`, the growth inhibition in test [1] is 64% (active); in test [4], 86% (active). Further, the inhibition was 14% (inactive) in test [2] and -1% (inactive) in test [3]. Moreover, the outcome in test [5], in test [6], in test [7] and in test [8] was inactive.

For the compound `Cc1cc(N(C)C2CCN(C)CC2)nc(Nc2ccc(Cl)cc2)n1`, the growth inhibition in test [1] is 90% (active); in test [4] it was 98% (active). Besides, the values for the inhibition in test [2] and in test [3] were 15% (inactive) and -6% (inactive), respectively. Also, the outcome in test [5], in test [6], in test [7] and in test [8] was inactive.

As to `CC[C@H]1CN2CC[C@@H]1C[C@H]2[C@H](O)c1cc(N2CCCC(C)(C)C2)nc2ccc(OC)cc12`, the growth inhibition in test [1] was 72% (active); in test [4], 101% (active). Moreover, the inhibition in test [2] is 25% (inactive); in test [3] it was 3% (inactive). Further, the result in test [5], in test [6], in test [7] and in test [8] was inactive.

As for `O=C(/C=C/c1ccc(Cl)c(Cl)c1)NCCC1CCC(N2CCC(c3c[nH]c4ccccc34)CC2)CC1` (configuration not stated), the figures for the growth inhibition in test [1] and in test [4] were 99% (active) and 102% (active), respectively. Moreover, the figures for the inhibition in test [2] and in test [3] were 91% (active) and -1% (inactive), respectively. The outcome in test [5], in test [6], in test [7] and in test [8] was inactive.

With `CC(Cc1ccc([N+](=O)[O-])cc1)NCC(O)c1cccc(C(F)(F)F)c1` (configuration not stated), the values for the growth inhibition in test [1] and in test [4] were 92% (active) and 98% (active), respectively. Moreover, the inhibition in test [2] and in test [3] was -2% (inactive) each time. The result in test [5], in test [6], in test [7] and in test [8] was inactive.

As for `O=C(Nc1cc(C(F)(F)F)cc(C(F)(F)F)c1)NC1CCC(CN2CCC(c3c[nH]c4ccccc34)CC2)CC1` (configuration not stated), the growth inhibition in test [1] was 72% (active) and 98% (active); in test [4], 97% (active) and 101% (active). Also, the inhibition in test [2] is 19% (inactive) and 58% (active); in test [3] it was 8% (inactive) and -8% (inactive). Besides, the outcome in test [5], in test [6], in test [7] and in test [8] was inactive.

Turning to `O=C(C=C1c2ccccc2-c2ccccc21)NC1CCC(CN2CCC(c3c[nH]c4ccccc34)CC2)CC1` (configuration not stated), the growth inhibition in test [1] is 64% (active) and 67% (active); in test [4], 102% (active) and 99% (active). The inhibition in test [2] was 21% (inactive) and 54% (active); in test [3] it was 4% (inactive) and 1% (inactive). Further, the result in test [5], in test [6], in test [7] and in test [8] was inactive.
